Twelve sequences from paper PMC5700166 can be followed below.

Numbering of substitutions follows the chain as printed.

Common to all, as to assay: protein-binding microarray (PBM); PBM: ~300 nM protein, 6 mM HEPES pH 7.8, 80 mM KCl, 0.5 mM EDTA, 0.5 mM EGTA, 6% glycerol, 35 ng/ul poly-dIdC, 1% milk, 1 h, room temperature; Ap Aiptasia and Nv Nematostella (sea anemones) / Co Capsaspora / Aq Amphimedon (sponge) / Dm Drosophila / Hu human; RHD is the Rel homology domain; high values mean tight binding
What all share (conditions): dsDNA, one strand shown

For one experiment, the target named is T1, GST-Ap-NF-kB RHD (Exaiptasia pallida (Aiptasia), UniProt A0A913YAJ5 2-422).
T1 sequence: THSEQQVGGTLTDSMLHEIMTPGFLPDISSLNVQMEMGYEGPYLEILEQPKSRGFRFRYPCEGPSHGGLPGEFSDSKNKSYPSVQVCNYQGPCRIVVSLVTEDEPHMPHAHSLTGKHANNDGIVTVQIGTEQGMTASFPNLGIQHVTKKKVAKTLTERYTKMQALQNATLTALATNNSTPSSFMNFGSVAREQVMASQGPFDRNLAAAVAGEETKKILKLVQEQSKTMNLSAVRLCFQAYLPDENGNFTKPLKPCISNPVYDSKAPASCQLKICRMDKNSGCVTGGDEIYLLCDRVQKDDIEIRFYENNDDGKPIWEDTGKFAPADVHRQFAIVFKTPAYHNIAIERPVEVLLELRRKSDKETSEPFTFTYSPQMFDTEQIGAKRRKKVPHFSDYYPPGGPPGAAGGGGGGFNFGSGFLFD

Experiment [1] addresses T2, GST-Nv-NF-kB (Cys allele) (Nematostella vectensis, UniProt E5G601 2-411).
T2 sequence: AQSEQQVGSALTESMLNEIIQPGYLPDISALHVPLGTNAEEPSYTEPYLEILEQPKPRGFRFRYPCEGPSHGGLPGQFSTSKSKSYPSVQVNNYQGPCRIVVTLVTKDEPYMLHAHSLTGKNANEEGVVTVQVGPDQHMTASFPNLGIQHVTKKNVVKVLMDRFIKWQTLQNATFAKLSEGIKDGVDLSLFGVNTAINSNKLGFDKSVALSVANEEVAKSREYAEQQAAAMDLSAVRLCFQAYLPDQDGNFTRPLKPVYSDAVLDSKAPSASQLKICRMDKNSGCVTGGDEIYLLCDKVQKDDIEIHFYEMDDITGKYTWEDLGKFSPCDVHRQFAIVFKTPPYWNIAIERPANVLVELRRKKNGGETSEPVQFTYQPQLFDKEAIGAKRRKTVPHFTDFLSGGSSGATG

Experiment [2] deals with T3, GST-Nv-NF-kB (Ser allele) (Nematostella vectensis, UniProt A7UNT2 2-411).
T3 sequence: T2 sequence with Q21R, C66S, S207N, E215Q, V217A, E225K, A268E, D399E

A further experiment deals with T4, GST-Co-NF-kB (Capsaspora owczarzaki, UniProt F1ARL5 200-546).
T4 sequence: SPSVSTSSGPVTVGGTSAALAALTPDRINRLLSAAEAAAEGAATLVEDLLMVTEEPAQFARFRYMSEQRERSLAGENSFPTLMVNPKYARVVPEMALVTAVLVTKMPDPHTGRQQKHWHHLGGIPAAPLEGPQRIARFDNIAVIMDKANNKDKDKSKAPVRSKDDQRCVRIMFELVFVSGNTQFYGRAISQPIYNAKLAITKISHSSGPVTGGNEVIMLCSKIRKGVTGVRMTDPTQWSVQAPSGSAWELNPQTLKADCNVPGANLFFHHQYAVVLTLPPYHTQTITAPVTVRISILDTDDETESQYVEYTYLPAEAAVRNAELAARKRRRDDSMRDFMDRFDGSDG

For the next experiment, the target named is T5, GST-Dm-Relish (Drosophila melanogaster, UniProt Q94527 99-473).
T5 sequence: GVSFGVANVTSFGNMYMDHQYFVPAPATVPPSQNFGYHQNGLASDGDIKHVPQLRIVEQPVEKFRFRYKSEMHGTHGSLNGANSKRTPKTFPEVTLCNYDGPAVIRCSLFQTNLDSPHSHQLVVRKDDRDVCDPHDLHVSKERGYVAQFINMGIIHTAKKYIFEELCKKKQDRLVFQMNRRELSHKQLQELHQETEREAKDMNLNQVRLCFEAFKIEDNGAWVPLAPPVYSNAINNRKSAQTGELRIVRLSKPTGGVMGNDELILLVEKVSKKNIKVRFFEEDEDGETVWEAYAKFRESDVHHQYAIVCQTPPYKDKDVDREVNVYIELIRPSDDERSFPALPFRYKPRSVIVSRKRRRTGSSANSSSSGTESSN

The target of another experiment is T6, GST-Aq-NF-kB (Amphimedon queenslandica, UniProt A9Y5G7 2-389).
T6 sequence: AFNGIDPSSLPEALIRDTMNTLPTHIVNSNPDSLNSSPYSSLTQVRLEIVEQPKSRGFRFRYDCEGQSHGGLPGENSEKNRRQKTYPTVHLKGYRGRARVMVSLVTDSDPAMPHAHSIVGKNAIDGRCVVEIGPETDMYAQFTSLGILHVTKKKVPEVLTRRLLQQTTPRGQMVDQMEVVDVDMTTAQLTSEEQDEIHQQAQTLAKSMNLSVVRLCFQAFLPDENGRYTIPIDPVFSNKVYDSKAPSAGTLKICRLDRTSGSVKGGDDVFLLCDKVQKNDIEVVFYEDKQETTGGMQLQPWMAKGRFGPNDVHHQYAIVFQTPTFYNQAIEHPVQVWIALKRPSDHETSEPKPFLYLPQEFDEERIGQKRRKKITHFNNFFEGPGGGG

On to “CCGATTAACATCAGGGAATACACTGATGTTAATCGGGTCTTGATTCGCTTGACGCTGCTG”, for which the binding signal came to 2.66 z-score in the experiment with GST-Ap-NF-kB RHD; 2.43 z-score in experiment [1]; 2.21 z-score in experiment [2]; 2.5 z-score with GST-Co-NF-kB; 2.61 z-score with GST-Dm-Relish; 3.68 z-score with GST-Aq-NF-kB.
On to “CCGATTAACATCAACGTGGGGCGTGATGTTAATCGGGTCTTGATTCGCTTGACGCTGCTG”, for which the binding signal with GST-Ap-NF-kB RHD was found to be 1.07 z-score; in experiment [1], 1.14 z-score; in experiment [2], 1.09 z-score; with GST-Co-NF-kB, 1.11 z-score; in the experiment with GST-Aq-NF-kB, 1.15 z-score.
Consider “CCGATTAACATCAATTTTTTCCCTGATGTTAATCGGGTCTTGATTCGCTTGACGCTGCTG”, for which the binding signal was determined as 3.79 z-score in the experiment with GST-Ap-NF-kB RHD; 5.88 z-score in experiment [1]; 7.47 z-score in experiment [2]; 6.48 z-score with GST-Co-NF-kB; 2.71 z-score with GST-Dm-Relish; 4.16 z-score with GST-Aq-NF-kB.
On to “CCGATTAACATCACATACCCCCCTGATGTTAATCGGGTCTTGATTCGCTTGACGCTGCTG”, for which the binding signal with GST-Ap-NF-kB RHD was 4.69 z-score; in experiment [1], 3.25 z-score; in experiment [2], 3.69 z-score; with GST-Co-NF-kB, 3.97 z-score; with GST-Dm-Relish it was 3.92 z-score; in the experiment with GST-Aq-NF-kB, 3.91 z-score.
Consider “CCGATTAACATCAGGGAAAATCATGATGTTAATCGGGTCTTGATTCGCTTGACGCTGCTG”, for which the binding signal stood at 3.91 z-score with GST-Ap-NF-kB RHD; 5.72 z-score in experiment [1]; 7.02 z-score in experiment [2]; 4.62 z-score with GST-Co-NF-kB; 1.46 z-score with GST-Dm-Relish; 5.1 z-score in the experiment with GST-Aq-NF-kB.
Turning to “CCGATTAACATCAGGGGGGGGTATGATGTTAATCGGGTCTTGATTCGCTTGACGCTGCTG”, the binding signal in the experiment with GST-Ap-NF-kB RHD stood at 5.02 z-score; in experiment [1] it was 2.75 z-score; in experiment [2], 3.75 z-score; in the experiment with GST-Co-NF-kB, 5.96 z-score; in the experiment with GST-Aq-NF-kB, 4.39 z-score.
Take “CCGATTAACATCAGCATTTTCCCTGATGTTAATCGGGTCTTGATTCGCTTGACGCTGCTG”: the binding signal with GST-Ap-NF-kB RHD came out at 3.21 z-score; in experiment [1], 4.61 z-score; in experiment [2], 6.85 z-score; with GST-Co-NF-kB it was 3.96 z-score; with GST-Aq-NF-kB, 3.68 z-score.
On to “CCGATTAACATCAAATTTTTCCCTGATGTTAATCGGGTCTTGATTCGCTTGACGCTGCTG”, for which the binding signal in the experiment with GST-Ap-NF-kB RHD is 3.81 z-score; in experiment [1] it was 6.06 z-score; in experiment [2] it was 8.21 z-score; with GST-Co-NF-kB it was 6.81 z-score; with GST-Dm-Relish, 2.35 z-score; with GST-Aq-NF-kB, 4.92 z-score.
With “CCGATTAACATCAGGGAAAAAAATGATGTTAATCGGGTCTTGATTCGCTTGACGCTGCTG”, the binding signal with GST-Ap-NF-kB RHD came out at 3.48 z-score; in experiment [1] it was 5.81 z-score; in experiment [2], 7.5 z-score; with GST-Co-NF-kB, 5.71 z-score; with GST-Dm-Relish, 2.19 z-score; with GST-Aq-NF-kB, 4.63 z-score.
For the sequence “CCGATTAACATCAAAGGGAATTCTGATGTTAATCGGGTCTTGATTCGCTTGACGCTGCTG”, the binding signal with GST-Ap-NF-kB RHD came to 4.72 z-score; in experiment [1] it was 7.1 z-score; in experiment [2], 6.91 z-score; with GST-Co-NF-kB, 2.97 z-score; in the experiment with GST-Dm-Relish, 4.04 z-score; with GST-Aq-NF-kB, 5.65 z-score.
For the sequence “CCGATTAACATCAGTATTCCCCATGATGTTAATCGGGTCTTGATTCGCTTGACGCTGCTG”, the binding signal is 6.37 z-score with GST-Ap-NF-kB RHD; 7.73 z-score in experiment [1]; 6.79 z-score in experiment [2]; 7.15 z-score in the experiment with GST-Co-NF-kB; 4.54 z-score in the experiment with GST-Dm-Relish; 5.32 z-score in the experiment with GST-Aq-NF-kB.
On to “CCGATTAACATCAAATTCTCCCCTGATGTTAATCGGGTCTTGATTCGCTTGACGCTGCTG”, for which the binding signal in the experiment with GST-Ap-NF-kB RHD came out at 5.65 z-score; in experiment [1], 6.62 z-score; in experiment [2], 7.76 z-score; with GST-Co-NF-kB, 8.72 z-score; in the experiment with GST-Dm-Relish, 2.37 z-score; with GST-Aq-NF-kB, 5.21 z-score.
